Reference: PubChem BioAssay (EPA / NIEHS)
Calls of active or inactive are those of the source. Rule for the calls: active = hit-call score of the fitted dose curve at least 0.9, where 1 is the maximum; inactive = score below 0.9.

Each compound was assayed against Paired box protein Pax-6 (Homo sapiens) (UniProt P26367) (assay: ATG_Pax6_CIS: Attagene CIS-FACTORIAL HepG2 Assay for human Paired Box 6 (PAX6) (AID 2282956)). Settings: HepG2 CIS-FACTORIAL PAX6 reporter transcription, RNA readout; actives raise or lower the signal.
Chain of Paired box protein Pax-6 (Homo sapiens) (P26367 whole entry, looked up): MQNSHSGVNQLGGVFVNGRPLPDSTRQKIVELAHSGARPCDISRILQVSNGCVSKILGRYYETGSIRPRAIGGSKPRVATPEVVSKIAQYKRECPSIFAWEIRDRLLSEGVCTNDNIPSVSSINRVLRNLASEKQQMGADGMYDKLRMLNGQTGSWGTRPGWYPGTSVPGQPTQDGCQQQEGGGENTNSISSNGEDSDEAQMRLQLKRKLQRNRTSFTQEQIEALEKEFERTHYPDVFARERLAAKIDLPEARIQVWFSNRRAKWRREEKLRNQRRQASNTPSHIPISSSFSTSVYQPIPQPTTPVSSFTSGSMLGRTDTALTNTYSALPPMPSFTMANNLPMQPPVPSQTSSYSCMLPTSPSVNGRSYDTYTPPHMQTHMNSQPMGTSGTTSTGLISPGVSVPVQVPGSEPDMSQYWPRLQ
Method: ATG_CIS is a cell-based, multiplexed-readout assay that uses HepG2, a human liver cell line, with measurements taken at 24 hours after chemical dosing in a 24-well plate.ATG_Pax6_CIS is one of 52 assay component(s) measured or calculated from the ATG_CIS assay. It is designed to make measurements of mRNA induction, a form of inducible reporter, as detected with fluorescence intensity signals by Reverse transcription polymerase chain reaction (RT-PCR) and Capillary electrophoresis technology.Data from the assay component ATG_Pax6_CIS was analyzed into 1 assay endpoint. This assay endpoint, ATG_Pax6_CIS, was analyzed with bidirectional fitting relative to DMSO as the negative control and baseline of activity. Using a type of inducible reporter, measures of mRNA for gain or loss-of-signal activity can be used to understand the reporter gene at the transcription factor-level as they relate to the gene PAX6. Furthermore, this assay endpoint can be referred to as a primary readout, because this assay has produced multiple assay endpoints where this one serves a reporter gene function. To generalize the intended target to other relatable targets, this assay endpoint is annotated to the dna binding intended target family, where the subfamily is paired box protein.
Human liver HepG2 cells are transiently transfected with multiple reporter transcription units (MRTUs) in 6-well plates using FuGene 6 reagent (Roche; 3 ml FuGene/1 mg DNA). The MRTU constructs are regulated by a cis-regulating element (promoter). […] A major difference between the CIS and TRANS system is that in CIS activities of endogenous TFs are measured, whereas the TRANS assay evaluates changes in activities of exogenous, chimeric NR-Gal4 proteins. […] At the end of 24 hour incubation, total RNA was isolated using TriZol reagent (Invitrogen). The isolated RNA is then reverse-transcribed using oligo(dT) primer and Mo-MLV reverse transcriptase (Invitrogen) with DNAse I (Ambion) treatment for 30 min. The one-tenth of the produced cDNA was amplified by PCR using Taq DNA polymerase (Invitrogen) and two reporter sequence-specific primers. The PCR products were fluorescently labeled by primer extension with 6-arboxyfluorescein (6-FAM) 5'-labeled reporter sequence-specific primer (2 min at 95 C, 20 s at 68 C and 10 min at 72 C) and these products were digested with 5U of HpaI (New England Biolabs) for 2h at 37 C. The fragments were purified using Qiaquick PCR columns (Qiagen), analyzed on an ABI 3130xL genetic analyzer (Applied Biosystems) with peak positions identified by using a set of X-rhodamine (ROX)-labeled MapMarker1000 molecular weight standards (BioVentures). The raw capillary electrophoresis data was processed using Attagraph software (Attagene).

**Q.** For `CC(=O)C1(C)CC2=C(CCCC2(C)C)CC1C` (stereo not given), which outcome is on record?
**A.** Its outcome is “inactive”.

**Q.** For `O=CN1CCOCC1`, which outcome is on record?
**A.** The outcome was “inactive”.

**Q.** For `CCCCCCC(O)CCCCCCCCCCC(=O)O` (stereo not given), which outcome is on record?
**A.** Its outcome is “inactive”.

**Q.** `C=C(C)[C@H]1CC=C(C)C(=O)C1` was tested. Which outcome did it give?
**A.** The outcome was “inactive”.

**Q.** For `C/C=C(\C)C(=O)OCCc1ccccc1`, which outcome is on record?
**A.** Its outcome is “inactive”.

**Q.** How did the outcome turn out when `CCOC(=O)c1ccc(N)cc1` was run?
**A.** Its outcome is “inactive”.

**Q.** Which outcome does the source give for `CCCCCCOC(=O)C(C)C` here?
**A.** Its outcome is “inactive”.

**Q.** Which AC50 does the source give for `C=CC(=O)OCCC#N` here?
**A.** The AC50 was 47.9 µM (active).

**Q.** For `CCCCCCCCCC(C)C=O` (stereo not given), which outcome is on record?
**A.** Its outcome is “inactive”.

**Q.** How did the outcome turn out when `CCCCCCCCCCCCCCCC(=O)OC/C=C(C)/C=C/C=C(C)/C=C/C1=C(C)CCCC1(C)C` was run?
**A.** The outcome was “inactive”.

**Q.** `C=CC(=C)CCCC(C)(C)OC(C)=O` was tested. Which outcome did it give?
**A.** The outcome was “inactive”.

**Q.** For `Nc1ccc2cc(S(=O)(=O)O)cc(O)c2c1N=Nc1ccccc1C(F)(F)F`, which outcome is on record?
**A.** Its outcome is “inactive”.

**Q.** With `COc1ccccc1[N+](=O)[O-]` as the compound, how does the outcome read?
**A.** Its outcome is “inactive”.

**Q.** For `CC(C)C[C@H](NC(=O)OCC1c2ccccc2-c2ccccc21)C(=O)O`, which outcome is on record?
**A.** The outcome was “inactive”.

**Q.** Which outcome does the source give for `COc1ccc(OC)c(N=Nc2c(O)ccc3ccccc23)c1` here?
**A.** The outcome was “inactive”.

**Q.** With `CCCSc1ccc2nc(NC(=O)OC)[nH]c2c1` as the compound, how does the outcome read?
**A.** The outcome was “inactive”.

**Q.** For `CCCCCCCCCCCC(=O)OCC(O)CO` (stereo not given), which outcome is on record?
**A.** The outcome was “inactive”.

**Q.** `O=c1[nH]c(=O)c2cn[nH]c2[nH]1` was tested. Which outcome did it give?
**A.** Its outcome is “inactive”.

**Q.** How did the outcome turn out when `C=Cc1ccc(C)cc1` was run?
**A.** The outcome was “inactive”.

**Q.** With `CC1(C)COCN1` as the compound, how does the outcome read?
**A.** Its outcome is “inactive”.

**Q.** With `COC(C)(C)CC(C)=O` as the compound, how does the outcome read?
**A.** Its outcome is “inactive”.

**Q.** `c1ccc(CCc2ccccc2)cc1` was tested. Which outcome did it give?
**A.** Its outcome is “inactive”.

**Q.** For `O=C1NC2NC(=O)NC2N1` (stereo not given), which outcome is on record?
**A.** The outcome was “inactive”.

**Q.** Which outcome does the source give for `Nc1c(S(=O)(=O)O)cc(Br)c2c1C(=O)c1ccccc1C2=O` here?
**A.** Its outcome is “inactive”.

**Q.** `OCc1cccc(Oc2ccccc2)c1` was tested. Which outcome did it give?
**A.** The outcome was “inactive”.

**Q.** Which outcome does the source give for `Cc1cc(=O)oc2cc(N(C)C)ccc12` here?
**A.** Its outcome is “inactive”.

**Q.** Which AC50 does the source give for `CCOC(=O)C(C#N)=C(c1ccccc1)c1ccccc1` here?
**A.** The AC50 was 35.1 µM (active).

**Q.** For `CC(=O)CC(=O)Nc1ccccc1`, which outcome is on record?
**A.** The outcome was “inactive”.

**Q.** With `CCCCCCCC(=O)OCC(O)CO` (stereo not given) as the compound, how does the outcome read?
**A.** The outcome was “inactive”.

**Q.** With `CCCC[O][Al]([O]CCCC)[O]CCCC` as the compound, how does the outcome read?
**A.** Its outcome is “inactive”.

**Q.** Which outcome does the source give for `C=C(C)CNCC` here?
**A.** The outcome was “inactive”.

**Q.** For `Nc1ccc(N)c2c1C(=O)c1ccccc1C2=O`, which outcome is on record?
**A.** The outcome was “inactive”.

**Q.** `CCCCCCCC/C=C\CCCCCCCC(=O)OCC` was tested. Which outcome did it give?
**A.** Its outcome is “inactive”.

**Q.** How did the outcome turn out when `CCC(=O)O[C@@H]1C[C@H]2CC[C@]1(C)C2(C)C` was run?
**A.** Its outcome is “inactive”.

**Q.** Which outcome does the source give for `CCC1CCCCC1` here?
**A.** The outcome was “inactive”.

**Q.** `CN(C)C(=S)SC(=S)N(C)C` was tested. Which outcome did it give?
**A.** Its outcome is “inactive”.

**Q.** With `O=C1CCCC=CCCCCCCCCCC1` as the compound, how does the outcome read?
**A.** Its outcome is “inactive”.

**Q.** `C1CCCCC1` was tested. Which outcome did it give?
**A.** Its outcome is “inactive”.

**Q.** With `CC(=O)O[C@@H]1CC2CCC1(C)C2(C)C` (stereo not given in full) as the compound, how does the outcome read?
**A.** Its outcome is “inactive”.

**Q.** Which outcome does the source give for `CC(=O)CC(=O)Nc1ccc(C)cc1C` here?
**A.** The outcome was “inactive”.
